Assay results reported in PubChem BioAssay (NCATS).
Inconclusive results are not listed. Active and inactive are the calls of the source. Calls follow the shape of the dose curve; as a rule, active = well fitted curve in the direction sought with a large enough effect; inconclusive = small, poorly fitted or top-dose-only effect, or another doubt; inactive = no such curve, though single readings can be large; an effect the other way counts as inactive or inconclusive.

Legend:
[1] = system: HaCat; assay: Cytotoxic Profiling of Annotated Libraries Using Quantitative High-Throughput Screening (AID 1296008); settings: Five cell lines viability, CellTiter-Glo ATP luminescence, 48-72 h; max response: stronger effect = lower value; also: nearly all actives have a fitted effect of over 60% in size
Summary of the method: (§1)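 Cytotoxicity was measured as CellTiter-Glo ATP luminescence, read after 10 min at room temperature. Compound treatment of the cells lasted 48 or 72 hr at 37 degrees Celsius in a qHTS format.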

[2] = system: NIH3T3; assay: as above; settings: Five cell lines viability, CellTiter-Glo ATP luminescence, 48-72 h; max response: stronger effect = lower value
Summary of the method: as §1

[3] = system: HACAT; assay: qHTS assay to identify novel small-molecules to repurpose for Merkel cell carcinoma treatment (AID 1296009); settings: MCC and control cell lines, CellTiter-Glo viability, 72 h; at 44.8 µM (top of the series) unless noted; also: nearly all actives have a fitted effect of over 60% in size
Summary of the method: (§2)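 Cell viability, measured as CellTiter-Glo luminescence, was normalized between DMSO and no-cell wells. The cells had been exposed to 8- or 11-point compound dilutions for 72 hr at 37 degree celsius.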

[4] = system: HEK293T; assay: as above; settings: MCC and control cell lines, CellTiter-Glo viability, 72 h; at 44.8 µM (top of the series) unless noted
Summary of the method: as §2

[5] = system: MCC-13; assay: as above; settings: MCC and control cell lines, CellTiter-Glo viability, 72 h; series mostly up to 46 µM
Summary of the method: as §2

[6] = system: MCC-26; assay: as above; settings: MCC and control cell lines, CellTiter-Glo viability, 72 h; series mostly up to 46 µM
Summary of the method: as §2

[7] = system: MKL-1; assay: as above; settings: MCC and control cell lines, CellTiter-Glo viability, 72 h; series mostly up to 46 µM
Summary of the method: as §2

[8] = system: MKL-2; assay: as above; settings: MCC and control cell lines, CellTiter-Glo viability, 72 h; series mostly up to 46 µM
Summary of the method: as §2

[9] = system: NIH3T3; assay: as above; settings: MCC and control cell lines, CellTiter-Glo viability, 72 h; at 44.8 µM (top of the series) unless noted
Summary of the method: as §2

[10] = system: UISO; assay: as above; settings: MCC and control cell lines, CellTiter-Glo viability, 72 h; series mostly up to 46 µM
Summary of the method: as §2

[11] = system: WaGa; assay: as above; settings: MCC and control cell lines, CellTiter-Glo viability, 72 h; series mostly up to 46 µM
Summary of the method: as §2

[12] = system: C33A; assay: Primary qHTS to identify gynecologic anti-cancer compounds using libraries of approved drugs and bioactive compounds (AID 1345084); settings: Gynecologic cancer cell panel viability, ATPlite luminescence, 48 h; series mostly up to 57.5 µM; also: nearly all actives have a fitted effect of over 55% in size
Summary of the method: (§3)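 Cell viability after 48 h drug treatment, ATPlite luminescence readout; five doses.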

[13] = system: CAOV3; assay: as above; settings: Gynecologic cancer cell panel viability, ATPlite luminescence, 48 h; series mostly up to 57.5 µM
Summary of the method: as §3

[14] = system: CASKI; assay: as above; settings: Gynecologic cancer cell panel viability, ATPlite luminescence, 48 h; series mostly up to 57.5 µM
Summary of the method: as §3

[15] = system: Es-2; assay: as above; settings: Gynecologic cancer cell panel viability, ATPlite luminescence, 48 h; series mostly up to 57.5 µM
Summary of the method: as §3

[16] = system: HeLa; assay: as above; settings: Gynecologic cancer cell panel viability, ATPlite luminescence, 48 h; series mostly up to 57.5 µM
Summary of the method: as §3

[17] = system: Hek293T; assay: as above; settings: Gynecologic cancer cell panel viability, ATPlite luminescence, 48 h, control line for the selectivity index; series mostly up to 57.5 µM
Summary of the method: as §3

[18] = system: JEG-3; assay: as above; settings: Gynecologic cancer cell panel viability, ATPlite luminescence, 48 h; series mostly up to 57.5 µM
Summary of the method: as §3

[19] = system: OV90; assay: as above; settings: Gynecologic cancer cell panel viability, ATPlite luminescence, 48 h; series mostly up to 57.5 µM
Summary of the method: as §3
% is scaled to controls: 0 for no effect and ±100 for the full control effect.

CN(C)CCN1CCN(c2cccc(Cl)c2)C1=O
inactive: outcome [1] | outcome [2] | outcome [3] | outcome [4] | Potency [5] | Potency [6] | Potency [7] | Potency [8] | outcome [9] | Potency [10] | Potency [11] | Potency [12] | Potency [13] | Potency [14] | Potency [15] | Potency [16] | Potency [17] | Potency [18] | Potency [19]

Cc1cccc(C)c1NC(=O)c1ccc(N)cc1
inactive: outcome [1] | outcome [2] | outcome [3] | Potency [5] | Potency [6] | Potency [7] | Potency [8] | outcome [9] | Potency [10] | Potency [11] | Potency [12] | Potency [13] | Potency [14] | Potency [15] | Potency [16] | Potency [17] | Potency [18] | Potency [19]

COC(=O)c1cc(Cl)c(NC(C)=O)cc1OC
inactive: outcome [1] | outcome [2] | outcome [3] | Potency [5] | Potency [6] | Potency [7] | Potency [8] | outcome [9] | Potency [10] | Potency [11] | Potency [12] | Potency [13] | Potency [14] | Potency [15] | Potency [16] | Potency [17] | Potency [18] | Potency [19]

COc1ccc(CCC(C)=O)cc1
inactive: outcome [1] | outcome [2] | outcome [3] | outcome [4] | Potency [5] | Potency [6] | Potency [7] | Potency [8] | outcome [9] | Potency [10] | Potency [11] | Potency [12] | Potency [13] | Potency [14] | Potency [15] | Potency [16] | Potency [17] | Potency [18] | Potency [19]

Cc1oc(-c2ccccc2)nc1CCC(=O)c1ccc(CC2SC(=O)NC2=O)cc1 (configuration not stated)
inactive: outcome [1] | max response [2] -0.446% | outcome [3] | outcome [4] | Potency [5] | Potency [6] | Potency [7] | Potency [8] | Potency [10] | Potency [12] | Potency [13] | Potency [14] | Potency [15] | Potency [16] | Potency [17] | Potency [18] | Potency [19]

CC(=O)O[C@@H]1CC2C3CCc4cc(OC(=O)c5ccccc5)ccc4C3CCC2(C)[C@H]1OC(C)=O (some centres not stated)
inactive: outcome [1] | max response [2] 3.57% | outcome [3] | outcome [4] | Potency [5] | Potency [6] | Potency [7] | Potency [8] | Potency [10] | Potency [11] | Potency [12] | Potency [13] | Potency [14] | Potency [15] | Potency [16] | Potency [17] | Potency [18] | Potency [19]

O=C(CCOCCOCCOCCOCCC(=O)Nc1c(I)cc(I)c(C(=O)O)c1I)Nc1c(I)cc(I)c(C(=O)O)c1I
inactive: outcome [1] | max response [2] 0.931% | outcome [3] | outcome [4] | Potency [5] | Potency [6] | Potency [7] | Potency [8] | Potency [10] | Potency [11] | Potency [12] | Potency [13] | Potency [14] | Potency [15] | Potency [16] | Potency [17] | Potency [18] | Potency [19]
